From PubChem
Most compounds without a hit are left out; they make up all but 1.6% or so of the library.
Hsp90 block = tumor Hsp90 inhibitors, primary screen, cell lysate, fluorescence polarization, NCI-N417 lysate; Heat shock protein HSP 90-alpha (Homo sapiens), P07900; Cy3B-geldanamycin FP displacement; inhibition, % at 30 µM; actives 0.35% (n = 64,000);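 active = inhibition above 50%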;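 note: 0% = tracer plus lysate wells and 100% = tracer alone without lysate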
HER2 expr 66K = inhibitors of Her2 protein expression, primary screen, SKBR-3 cells, AlphaScreen, 66K library; HER2 level % of control, % at 10 µM; SKBR-3 HER2 protein level, 18-24 h; hits give low values; actives 0.69% (n = 65,000); Receptor tyrosine-protein kinase erbB-2 (Homo sapiens), P04626; AID 645, 2007;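 active = HER2 level under 5% of the carrier-only control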;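 note: 100% = DMSO carrier and 0% = 500 nM PU-H71 HSP90 inhibitor; lower value means stronger loss of Her2 protein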
WNV protease inh = inhibitors of WNV NS2B-NS3 protease, primary screen, biochemical, fluorogenic substrate; Genome polyprotein (West Nile virus), P06935; fluorogenic substrate Ex360/Em465; hits give low values; z-score (concentration not given with the values); actives 0.18% (n = 65,000); AID 577, 2007; in the data active = z-score below about -3
ROCK2 inh = inhibitors of human ROCK2 kinase, primary screen, biochemical, high-throughput, luminescence; Rho-associated protein kinase 2 (Homo sapiens), O75116; purified ROCK2, Kinase-Glo ATP depletion luminescence; inhibition, % at 6 µM; actives 0.35% (n = 60,000); AID 604, 2007;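 active = inhibition above the screen-wide mean inhibition plus 3 SD, cut at about 18% in these data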;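 note: plate controls were DMSO wells for no effect and Y-27632 control wells after no-enzyme background subtraction for full effect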
PKA kinase inh = inhibitors of human PKA kinase activity, primary screen, biochemical, ATP-depletion luminescence, Kemptide substrate; actives 0.1% (n = 65,000); AID 524, 2006; PKA Kemptide phosphorylation, Kinase-Glo ATP luminescence; cAMP-dependent protein kinase catalytic subunit alpha (Homo sapiens), P17612; inhibition, % at 6 µM;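 active = inhibition above the screen-wide mean inhibition plus 3 SD, cut at about 21% in these data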
SKBR3 24h inh = SK-BR-3 proliferation inhibitors, primary screen, cell-based, human, 24 h. viability, % at 10 µM. actives 0.47% (n = 41,000). SK-BR-3 viability, CellTiter-Glo ATP luminescence; hits give low values;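 active = viability at or below the median of all test compounds minus 3 SD, in both replicates if run twice, cut at about 45% in these data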;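 note: 100% = median untreated cell wells and 0% = median positive control drug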
The depositor's hits bear a star; · = no result shown.

SMILES	Hsp90 block	HER2 expr 66K	WNV protease inh	ROCK2 inh	PKA kinase inh	SKBR3 24h inh
CC(C)CNC(=O)c1cccc(NC(=O)C2CCCO2)c1 (stereo unspecified)	-6	107	-1.1	-6	-3	98
NC(=O)c1sc2nc3c(c(-c4cccs4)c2c1N)CCCC3	-4	53	0.75	·	12	·
CCCn1cnc2c(c1=O)c1nc3ccccc3nc1n2CCC1=CCCCC1	-9	102	0.33	4	6	95
CCOC(=O)c1c(NC(=O)CSc2nc3c(c(=O)n(C)c(=O)n3C)n2CC)sc(C)c1C	-3	16	-1.1	8	8	44*
COc1ccc(S(=O)(=O)Nc2ccccc2C(=O)NC(C)C)cc1OC	0	142	-0.27	-6	-7	·
Cc1ccc(CCNC(=O)Cn2cccc2)cc1	-2	93	0.95	-1	-6	·
Cc1ccc(C(CC(=O)c2ccco2)SCCO)cc1 (stereo unspecified)	3	-1.4*	-0.29	-1	-1	101
Cc1cc(N2CCC(C(=O)NC3CCCCC3)CC2)nc(-c2ccccc2)n1	-1	94	-4.8*	4	11	75
COCC(C)NC(=O)NC1(C(F)(F)F)Oc2ccc(Cl)cc2O1 (stereo unspecified)	·	144	0.43	·	3	104
CCc1ccc(-c2nc(CN3CCC(C(=O)N4CCN(c5ccccn5)CC4)CC3)c(C)o2)cc1	-3	102	1.7	-5	3	·
Cc1ccc(S(=O)(=O)N2CCN(C(=O)N3CCOCC3)C2C)cc1 (stereo unspecified)	3	-30*	-0.12	1	1	73
CCOc1ccc2nc(NC(=O)C3CCCN(S(=O)(=O)c4c(C)noc4C)C3)sc2c1 (stereo unspecified)	0	82	-0.47	2	6	·
CCC(=O)N1CCc2cc(Br)cc(S(=O)(=O)CC(=O)OC)c21	-1	92	-4.8*	1	2	107
N#C/C(=C\c1c[nH]c2ccccc12)C(=O)c1ccc(O)c(O)c1	72*	·	·	·	·	·
CCOC(=O)CSc1nc(-c2cccs2)nc2c1c(=O)n(C)c(=O)n2C	-1	99	-0.59	3	-1	·
CN1CCc2c(cc(O)c(O)c2Cl)C(c2cccc(Cl)c2)C1 (stereo unspecified)	81*	·	·	·	·	·
COc1cccc2cc(-c3csc(CCn4nc(C)cc4C)n3)c(=O)oc12	-10	86	-4.6*	2	2	·
CCOCCCn1c(C)nc2c(c1=O)c1nc3ccccc3nc1n2CCC1=CCCCC1	-6	-22*	-0.69	4	4	12*
CCn1c(SCC(=O)Nc2ccccc2C(=O)OC)nc2c1c(=O)n(C)c(=O)n2C	-3	97	-0.55	1	-4	107
COC(=O)C1=C(N)Oc2cc(C)n(C)c(=O)c2C1c1ccc(Cl)c(Cl)c1 (stereo unspecified)	3	3.3*	-0.88	1	5	117
CCOc1ccccc1NC(=O)Cn1nnc(-c2ccc(OCC)c(OCC)c2)n1	0	-20*	-0.65	6	5	97
Cc1ccc(-c2nnc3n2N=C(c2ccccc2)CS3)cc1	1	95	-2.1	-3	-8	·
Cc1sc2ncnc(OCC(=O)NCc3cccs3)c2c1C	-3	111	-0.04	5	5	·
CN1CCc2cc(O)c(O)cc2C(c2ccccc2)C1 (stereo unspecified)	59*	·	·	·	·	·
CCCc1[nH]n(-c2nc3ccccc3s2)c(=O)c1C=NCCN1CCOCC1	-1	88	0.31	-14	-1	86
SMILES	Hsp90 block	HER2 expr 66K	WNV protease inh	ROCK2 inh	PKA kinase inh	SKBR3 24h inh
COc1ccc(OC)c(C2/C(=C(\O)c3c(C)nc4ccccn34)C(=O)C(=O)N2CCCN(C)C)c1 (stereo unspecified)	-4	77	-0.0042	-3	-5	109
CCc1ccc(-c2nc(CN3CCC(C(=O)N4CCN(c5ccccc5)CC4)CC3)c(C)o2)cc1	-2	-15*	0.61	-2	-6	·
CN(C)C=Nc1nonc1-c1ncn[nH]1	-1	116	-1.2	5	4	114
CCOC(=O)N1CCN(S(=O)(=O)c2ccc(C)cc2)C1c1ccccc1 (stereo unspecified)	·	196	2	·	9	120
CC(=O)n1cc(-c2ccncc2)c2ccccc21	-3	118	1.5	61*	26*	·
Clc1ccccc1OCCCCn1ccnc1	-1	104	-0.4	3	5	·
Cc1ccc(C2CC(C(F)F)n3ncc(C(=O)Nc4cnn(Cc5ccccc5C)c4)c3N2)cc1 (stereo unspecified)	-4	25	-1.3	2	0	32*
Cn1c(C(=O)O)c(CC(=O)NCc2cccnc2)c2ccccc21	1	90	-0.9	3	2	87
COc1ccccc1C(=O)N1CCN(c2cccc(Cl)c2)CC1	·	41	1.2	·	9	40*
Nc1ncnc2c1c(-c1ccc(Oc3ccccc3)cc1)cn2C1CCCC1	-1	·	·	·	·	·
CCSCc1nnc(SCC(=O)Nc2cccc(SC)c2)n1C	3	99	-1.6	5	5	120
O=C(Nc1ccc2c(c1)OCO2)c1cnn2cccnc12	28	-21*	0.01	0	7	97
Cc1oc(-c2cccc(Cl)c2)nc1CN1CCC(C(=O)NCc2cccnc2)CC1	-1	102	1.7	-14	0	·
N#CC(Cc1ccc(O)c(O)c1)C(=O)N1CCc2ccccc21 (stereo unspecified)	81*	·	·	·	·	·
COCC(C)n1c(C)cc(C(=O)COC(=O)c2c(C)nn(-c3ccccc3)c2C)c1C (stereo unspecified)	-8	96	0.97	0	6	·
COc1cc(NCCCCCN2C(=O)c3ccccc3C2=O)c2ncccc2c1	2	·	·	·	·	·
COc1cc(NCCCC(C)O)c2ncccc2c1 (stereo unspecified)	1	·	·	·	·	·
N=c1c2c(-c3ccccc3)c(-c3ccccc3)n(Cc3ccco3)c2ncn1Cc1ccco1	-8	4.4*	-1	6	9	·
COc1ccc(C2=NO[C@@H]3C(=O)N(c4c(C)cccc4C)C(=O)[C@H]23)cc1OC	74*	119	-0.21	-4	-1	93
COc1cc(NS(=O)(=O)c2cccc([N+](=O)[O-])c2)c2ncccc2c1	-4	·	·	·	·	·
